Most compounds without a hit are left out; they make up all but 5.4% or so of the library.
HPGD block: inhibitors of human 15-hydroxyprostaglandin dehydrogenase (HPGD); Potency, µM, for the others: at the highest dose activity change, negative = inhibition, most hits filed as inhibitors; P15428; purified HPGD, NADH fluorescence kinetic, PGE2 substrate; hit rate 4.3% among 150,000; active = well fitted inhibition curve with a large enough effect, not every such curve was filed as active; inconclusive = small, poorly fitted or top-dose-only effect, or another doubt; inactive = no such curve, though single readings can be large or run the other way; also: potency is read from the fitted curve at half-maximal effect
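NADH formation kinetics: reaction with 30 uM PGE2 and 1 mM NAD+ (final), 20 nM enzyme, Tris-HCl pH 8 with Tween 20, after 15 min compound preincubation at room temperature. Fluorescence change, last versus first of five reads.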
PNC assembly inh: inhibitors of perinucleolar compartment assembly; PC3M PTB-GFP, PNC prevalence imaging, 16 h; stronger effect = lower value; activity change (PNC), negative = inhibition, % at 10 µM; hit rate 3.1% among 140,000; AID 2417;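 active = readout at or below -70, meaning at least 70% loss of cells showing the perinucleolar compartment, a nuclear body marking cancer cells; inconclusive = readout between -30 and a set limit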;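 also: plate controls were DMSO wells for no effect and camptothecin positive control wells for full effect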
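Compounds are pinned in duplicate onto adhered PC3M cells stably expressing GFP-tagged PTB and incubated 16 h at 37 C. Cells are then fixed, nuclei stained with Hoechst, and PNC-positive cells counted.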
15-hLO-2 inh: inhibitors of human 15-lipoxygenase 2 (ALOX15B); O15296; purified 15hLO-2, xylenol orange hydroperoxide absorbance; Potency, µM (top dose mostly 57.1 µM), for inactives: top-dose activity change, negative = inhibition, actives largely listed as inhibitors; hit rate 0.56% among 110,000; AID 881; also: potency is read from the fitted curve at half-maximal effect; nearly all actives have a fitted effect of over 60% in size
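Purified human 15hLO-2 (50 nM) preincubated 15 min with compound, then 45 uM arachidonic acid for 90 min at RT in 25 mM Hepes pH 7.5, 0.01% Triton X-100. Hydroperoxide detected by Fe-xylenol orange; 573/405 nm absorbance ratio.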
IMPase Li cell: IMPase inhibition in cells with lithium potentiation; Potency, µM (series often up to 59.4 µM), without a hit: top-dose activity, negative = IMPase inhibition, actives largely listed as inhibitors; hit rate 0.35% among 210,000; CHO-M1 cells, IP1 TR-FRET (IP-One), carbachol + lithium;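 also: IP1 builds up when IMPase is blocked and the TR-FRET signal falls; potency is read from the fitted curve at half-maximal effect; plate controls were basal vehicle for no effect and high inhibitor control for full effect; nearly all actives have a fitted effect of over 50% in size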
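Test compounds were applied to CHO-M1 cells previously cultured for 16–30 h at 2000 per well. A small lithium amount accompanied them; after 30 min at 37C, IP1 was quantified by TR-FRET.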
IMPase inh: cell-permeable inhibitors of inositol monophosphatase (IMPase) | 120,000 tested, under 10 active | CHO-M1 cells, IP1 accumulation, HTRF TR-FRET ratio | inhibition (IP1 accumulation), % at 46.1 µM | P97697; active = well fitted curve in the direction sought with a large enough effect in the signal ratio, not every such curve was filed as active; inconclusive = small, poorly fitted or top-dose-only effect, or a change in a side signal; inactive = no such curve, though single readings can be large or run the other way; the % refers to the signal ratio;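 also: cells stimulated with carbachol in lithium chloride buffer; plate controls were DMSO basal wells for no effect and reference inhibitor wells for full effect; higher means more IMPase inhibition seen as more IP1 and lower FRET ratio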
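CHO-M1 cells (CHO stably expressing M1 receptor), compound up to 46 uM final, stimulated with carbachol (50 uM as added) in buffer with 50mM LiCl, pH 7.4, 30 min at 37C. Cytosolic IP1 read by TR-FRET; AC50 from Hill fits.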
ALOX12 inhib: blocks human 12-lipoxygenase activity. Potency, µM (doses to about 57.1 µM), inactives show at the top dose activity change, negative = inhibition, most hits filed as inhibitors. P18054. purified 12-hLO, xylenol orange hydroperoxide absorbance. hit rate 0.12% among 150,000; also: potency is read from the fitted curve at half-maximal effect; nearly all actives have a fitted effect of over 55% in size
Target sequence (P18054 whole entry, looked up): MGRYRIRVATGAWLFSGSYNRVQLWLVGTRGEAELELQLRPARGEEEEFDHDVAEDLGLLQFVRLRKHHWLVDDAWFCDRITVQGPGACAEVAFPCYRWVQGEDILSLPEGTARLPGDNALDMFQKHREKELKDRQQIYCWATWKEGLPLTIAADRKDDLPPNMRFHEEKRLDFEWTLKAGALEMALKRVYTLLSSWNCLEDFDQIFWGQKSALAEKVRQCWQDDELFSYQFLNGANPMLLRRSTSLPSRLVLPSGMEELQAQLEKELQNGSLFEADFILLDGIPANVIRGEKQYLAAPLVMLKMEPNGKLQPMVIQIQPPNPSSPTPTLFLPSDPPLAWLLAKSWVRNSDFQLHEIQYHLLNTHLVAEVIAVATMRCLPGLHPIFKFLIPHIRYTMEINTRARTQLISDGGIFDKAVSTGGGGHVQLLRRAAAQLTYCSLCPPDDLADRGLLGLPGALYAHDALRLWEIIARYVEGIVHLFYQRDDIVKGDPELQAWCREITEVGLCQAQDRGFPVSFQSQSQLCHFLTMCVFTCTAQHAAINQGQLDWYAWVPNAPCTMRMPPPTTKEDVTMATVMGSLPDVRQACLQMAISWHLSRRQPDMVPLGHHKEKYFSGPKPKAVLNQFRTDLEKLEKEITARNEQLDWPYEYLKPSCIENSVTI
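150 nM 12hLO, 25 mM Hepes pH 7.0 + 0.01% Triton X-100; cpd preinc 15 min RT; 40 uM arachidonic acid, 30 min RT; Fe-XO 30 min; A573/A405 ratio as read-out.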
Starred values were filed as active, the others as inactive; ? = inconclusive; / = no result given; [ ] = remark or other dose. Unless noted, calls follow the shape of the dose curve; as a rule, active = well fitted curve in the direction sought with a large enough effect; inconclusive = small, poorly fitted or top-dose-only effect, or another doubt; inactive = no such curve, though single readings can be large; an effect the other way counts as inactive or inconclusive. Unless noted, % is scaled to controls: 0 for no effect and ±100 for the full control effect.

SMILES | HPGD block | PNC assembly inh | 15-hLO-2 inh | IMPase Li cell | IMPase inh | ALOX12 inhib
COc1cc(=O)n(C)c2c(OC[C@@H](O)C(C)(C)O)cccc12 | -10% | / | 3%[25.6 µM] | 1% | 7[20.6 µM] | 1%[25.6 µM]
FC(F)(F)c1nc(SCc2ccc(Cl)cc2)n[nH]1 | -10% | / | -8%[11.4 µM] | 3% | / | -3%[11.4 µM]
N#CCCSC(=S)[C@H]1CCCC1=N | -8% | / | -14%[11.4 µM] | -8% | / | 0%[11.4 µM]
O=C(O)/C=C\C=C/c1ccc2c(c1)OCO2 | -25% | / | -1%[11.4 µM] | 2% | / | -3%[11.4 µM]
O=C1C2C3c4ccccc4C(c4ccccc43)C2c2nc3ccccc3n21 (stereo not given) | -5% | -100* | / | 15% | 6 | 0%
Cc1ccc(C)c(N(CC(=O)NC2CCCC2)C(=O)c2cc3cc4cccc(C)c4nc3s2)c1 | -28% | 47 | -8% | -14%[38.3 µM] | ? | -6%
CC(=O)N1[C@H](C)C=C[C@]1(Cc1ccccc1)C(=O)NCc1cc(F)cc(C(F)(F)F)c1 | -4% | ? | 8% | 5% | / | -4%
CC1(C)CC(=O)C2=C(C1)OC(N)=C(C#N)C2C#Cc1ccccc1 (stereo not given) | 13µM* | -17 | -8% | 10%[38.3 µM] | -4 | -11%
COc1ccc(CCNC(=O)c2cccc(Nc3nc4ccccc4nc3-n3nc(C)cc3C)c2)cc1OC | / | / | / | / | -9 | /
CCOC(=O)c1ccc(NC(=O)CSc2nc(C)cc(=O)[nH]2)cc1 | 28µM* | -24 | -21% | -9%[38.3 µM] | -4 | -9%
O=C(NCc1ccco1)c1cccc2ccccc12 | 14µM* | -19 | -3% | -15%[38.3 µM] | -13 | -2%
CC(C)[C@H](NC(=O)Nc1cccc(C(F)(F)F)c1)C(=O)O | 0% | -28 | 4% | 13%[38.3 µM] | -4 | 0%
CC1(C)CC(=O)C(CC(=O)Nc2ccc(S(N)(=O)=O)cc2)=C(O)C1 | -13% | -90* | / | 3% | 0 | 4%
Cc1ccc(C2CC(=O)n3nc(-c4ccc(Cl)cc4)nc3S2)cc1 (stereo not given) | / | / | / | / | 7 | /
CC(C)(C)[C@@]1(O)CCN2C[C@@H]3c4ccccc4CCc4cccc(c43)[C@@H]2C1 | / | / | 41% | / | 7 | -4%
Cc1c2c(n3c(nc4ccccc43)c1C#N)N(c1ccccc1)CC2 | -23% | -95* | / | -1% | / | -4%
COc1ccc(S(=O)(=O)N(CC(=O)Nc2ccc3c(c2)OCO3)c2ccc(C)cc2)cc1 | / | / | / | / | 0 | /
CCN(CC)C(=O)c1ccc(C)c(Br)c1 | 18µM* | 22 | 0% | 0% | 14 | 1%
O=c1cnc2cnc(Oc3ccccc3)nc2n1CCc1ccccc1 | -7% | / | -5% | 8% | / | -5%
COc1cccc2cc(C(=O)N3CCc4ccccc4C3)c(=O)oc12 | 7.9µM* | ? | 9% | -3%[38.3 µM] | 6 | 1%
COc1ccc(S(=O)(=O)NCc2ccco2)cc1-c1nnc2c3ccccc3c(C)nn12 | 5µM* | 15 | 0% | 20%[38.3 µM] | 13 | 3%
Cc1ccccc1-c1noc(CCC(=O)NCC2CCCO2)n1 (stereo not given) | 16µM* | 3 | -4% | 18%[38.3 µM] | 2 | -7%
Cc1ccc(NC(=S)NCc2ccccc2)cc1[N+](=O)[O-] | 13µM* | 7 | / | 5% | 4 | -29%
CS(=O)(=O)N1CCN(CC2CC3C=CC2C3)CC1 (stereo not given) | 1% | -89* | -17% | 18%[38.3 µM] | -1 | -1%
O=C(c1cnc2c(c1)COc1ccc(Cl)cc1-2)c1ccccc1O | -17% | ? | / | 13% | 9 | 3%
SMILES | HPGD block | PNC assembly inh | 15-hLO-2 inh | IMPase Li cell | IMPase inh | ALOX12 inhib
CC(C)CCn1cnc2c(cnn2-c2ccc(F)cc2)c1=O | 11µM* | 0 | -7% | 2%[38.3 µM] | -8 | 0%
NC(=O)c1cc(N2C(=O)C=CC2=O)ccc1Cl | 7.9µM* | -13 | -11% | 22%[38.3 µM] | -8 | -18%
Cc1ccccc1OCC(=O)NCC(=O)N/N=C/c1ccc(Br)o1 | 0% | -114* | / | -3% | / | -4%
O=C(c1ccccn1)c1conc1C(=O)c1ccc(Br)cc1 | -22% | -22 | 1% | -6%[38.3 µM] | ? | -3%
CC(C)(C)c1ccc(C(=O)N2CCC(=O)N(C(COCc3ccccc3)Cc3ccccc3)CC2)cc1 (stereo not given) | -29% | -115* | / | 17% | / | -9%
O=c1cc(CSc2nnc(Nc3ccccc3)s2)nc2sccn12 | 18µM* | 8 | -10% | 21%[38.3 µM] | 1 | -1%
S=C(Nc1ccccc1)N1CCCCCCC1 | / | / | / | -4% | / | /
CNc1cc([N+](=O)[O-])ccc1N/C=C/C(=O)c1ccc2c(c1)OCO2 | -16% | -118* | / | -2% | / | -3%
COc1ccc(-n2c(=O)c(C)nc3cnc(Nc4ccccc4)nc32)cc1 | -6% | / | -15% | -6% | / | 1%
Cc1cccc(NC(=O)CN2C(=O)c3cccc4cccc2c34)c1C | / | / | / | / | -1 | /
O=[N+]([O-])c1cccc(/C=N/n2c(C3CCCCC3)n[nH]c2=S)c1 | 2.5µM* | 20 | / | 13% | 4 | -1%
COc1ccc(-c2ccc(S(=O)(=O)NCC3CCCO3)cc2)cc1 (stereo not given) | ? | 5 | / | 1% | / | -7%
O=C(Nc1ccc2c(c1)OCCO2)N1CCN(c2ccc(F)cc2)CC1 | -7% | -112* | 5% | 5% | 0 | 1%
COc1ccc(CNCCC(c2ccc3c(c2)OCO3)c2ccccc2OC)cc1 (stereo not given) | / | / | / | / | 3 | /
COC(=O)c1ccc(C(NC(=O)OCc2ccccc2)/C(F)=C/[C@@H](C)C(=O)NCc2cccnc2)cc1 (stereo not given in full) | -8% | / | 25% | -3% | / | -5%
C[C@H](Cc1ccccc1)Nc1ncnc2c1ncn2[C@@H]1O[C@H](CO)[C@H](O)[C@H]1O | ? | / | / | 7% | / | /
CCOc1ccc(N2C(=O)c3cccnc3C2Nc2ccc(Cl)cc2)cc1 (stereo not given) | -1% | 107 | / | -6%[38.3 µM] | -6 | -2%
Cc1ccc(NC(=O)CN2C(=O)S/C(=C/c3ccc(-c4cccc(C(=O)O)c4)o3)C2=O)cc1 | / | / | / | 3% | / | /
O=c1cc(O)n(-c2ccc(F)cc2)c(=S)[nH]1 | 28µM* | -18 | 27% | -22%[38.3 µM] | 4 | -23%
CCc1nc2ccccc2n2c(-c3ccccc3)c3c(=O)n(C)c(=O)n(C)c3c12 | / | / | / | / | 2 | /
Cc1c(Cc2ccc3c(c2)OCO3)sc(NC(=O)c2cccc3ccccc23)c1C(N)=O | 14µM* | 36 | / | -5% | / | -3%
O=C(Cc1cccs1)N1CCN(C(=O)C2CCCO2)CC1 (stereo not given) | -2% | -120* | 9%[2.29 µM] | 1%[38.3 µM] | 8 | -5%
Cn1c(=O)c2c(-c3ccccc3)n3c4ccccc4nc(-c4ccccc4)c3c2n(C)c1=O | / | / | / | / | 6 | /
CC(C)(C)N1CC(COc2ccccc2)OC1=O (stereo not given) | -6% | ? | -1% | 3% | -3 | -1%
COC(=O)c1ccc(C(NC(=O)c2ccco2)[C@]2(C)C[C@H]2C2CCCCC2)cc1 (stereo not given in full) | -11% | / | 10% | 2% | / | -4%
C=CCNC(=O)c1ccc(Cl)cc1Cl | 14µM* | 59 | 4% | 13%[38.3 µM] | -8 | 3%
O=C(c1ccco1)N(CCC(c1ccccc1)c1ccco1)Cc1ccccc1 (stereo not given) | -20% | -20 | / | 13% | / | -3%
